Measurements reported in PMC8222333, “AsCas12a ultra nuclease facilitates the rapid generation of therapeutic cell medicines”.

B1: ACCG (dsDNA)
DNA 1: GCTATCTAGTGCTCAGTACGCACTGACCGAGGAAACTTCTGGCAGGACCAGGTCATGAGATCGGAAGAGCACACGTCTGAACTCCAGTCA
DNA 2: TGACTGGAGTTCAGACGTGTGCTCTTCCGATCTCATGACCTGGTCCTGCCAGAAGTTTCCTCGGTCAGTGCGTACTGAGCACTAGATAGC
RNA: AAUUUCUACUCUUGUAGAUAGGAAACUUCUGGCAGGACC
B2: ACGA (dsDNA)
DNA 1: GCTATCTAGTGCTCAGTACGCACTGACGAAGGAAACTTCTGGCAGGACCAGGTCATGAGATCGGAAGAGCACACGTCTGAACTCCAGTCA
DNA 2: TGACTGGAGTTCAGACGTGTGCTCTTCCGATCTCATGACCTGGTCCTGCCAGAAGTTTCCTTCGTCAGTGCGTACTGAGCACTAGATAGC
RNA: AAUUUCUACUCUUGUAGAUAGGAAACUUCUGGCAGGACC
B3: ACGG (dsDNA)
DNA 1: GCTATCTAGTGCTCAGTACGCACTGACGGAGGAAACTTCTGGCAGGACCAGGTCATGAGATCGGAAGAGCACACGTCTGAACTCCAGTCA
DNA 2: TGACTGGAGTTCAGACGTGTGCTCTTCCGATCTCATGACCTGGTCCTGCCAGAAGTTTCCTCCGTCAGTGCGTACTGAGCACTAGATAGC
RNA: AAUUUCUACUCUUGUAGAUAGGAAACUUCUGGCAGGACC
B4: ACGT (dsDNA)
DNA 1: GCTATCTAGTGCTCAGTACGCACTGACGTAGGAAACTTCTGGCAGGACCAGGTCATGAGATCGGAAGAGCACACGTCTGAACTCCAGTCA
DNA 2: TGACTGGAGTTCAGACGTGTGCTCTTCCGATCTCATGACCTGGTCCTGCCAGAAGTTTCCTACGTCAGTGCGTACTGAGCACTAGATAGC
RNA: AAUUUCUACUCUUGUAGAUAGGAAACUUCUGGCAGGACC
B5: AGAC (dsDNA)
DNA 1: GCTATCTAGTGCTCAGTACGCACTGAGACAGGAAACTTCTGGCAGGACCAGGTCATGAGATCGGAAGAGCACACGTCTGAACTCCAGTCA
DNA 2: TGACTGGAGTTCAGACGTGTGCTCTTCCGATCTCATGACCTGGTCCTGCCAGAAGTTTCCTGTCTCAGTGCGTACTGAGCACTAGATAGC
RNA: AAUUUCUACUCUUGUAGAUAGGAAACUUCUGGCAGGACC
B6: AGAG (dsDNA)
DNA 1: GCTATCTAGTGCTCAGTACGCACTGAGAGAGGAAACTTCTGGCAGGACCAGGTCATGAGATCGGAAGAGCACACGTCTGAACTCCAGTCA
DNA 2: TGACTGGAGTTCAGACGTGTGCTCTTCCGATCTCATGACCTGGTCCTGCCAGAAGTTTCCTCTCTCAGTGCGTACTGAGCACTAGATAGC
RNA: AAUUUCUACUCUUGUAGAUAGGAAACUUCUGGCAGGACC
B7: AGAT (dsDNA)
DNA 1: GCTATCTAGTGCTCAGTACGCACTGAGATAGGAAACTTCTGGCAGGACCAGGTCATGAGATCGGAAGAGCACACGTCTGAACTCCAGTCA
DNA 2: TGACTGGAGTTCAGACGTGTGCTCTTCCGATCTCATGACCTGGTCCTGCCAGAAGTTTCCTATCTCAGTGCGTACTGAGCACTAGATAGC
RNA: AAUUUCUACUCUUGUAGAUAGGAAACUUCUGGCAGGACC
B8: AGCA (dsDNA)
DNA 1: GCTATCTAGTGCTCAGTACGCACTGAGCAAGGAAACTTCTGGCAGGACCAGGTCATGAGATCGGAAGAGCACACGTCTGAACTCCAGTCA
DNA 2: TGACTGGAGTTCAGACGTGTGCTCTTCCGATCTCATGACCTGGTCCTGCCAGAAGTTTCCTTGCTCAGTGCGTACTGAGCACTAGATAGC
RNA: AAUUUCUACUCUUGUAGAUAGGAAACUUCUGGCAGGACC
B9: AGCC (dsDNA)
DNA 1: GCTATCTAGTGCTCAGTACGCACTGAGCCAGGAAACTTCTGGCAGGACCAGGTCATGAGATCGGAAGAGCACACGTCTGAACTCCAGTCA
DNA 2: TGACTGGAGTTCAGACGTGTGCTCTTCCGATCTCATGACCTGGTCCTGCCAGAAGTTTCCTGGCTCAGTGCGTACTGAGCACTAGATAGC
RNA: AAUUUCUACUCUUGUAGAUAGGAAACUUCUGGCAGGACC
B10: AGCG (dsDNA)
DNA 1: GCTATCTAGTGCTCAGTACGCACTGAGCGAGGAAACTTCTGGCAGGACCAGGTCATGAGATCGGAAGAGCACACGTCTGAACTCCAGTCA
DNA 2: TGACTGGAGTTCAGACGTGTGCTCTTCCGATCTCATGACCTGGTCCTGCCAGAAGTTTCCTCGCTCAGTGCGTACTGAGCACTAGATAGC
RNA: AAUUUCUACUCUUGUAGAUAGGAAACUUCUGGCAGGACC
B11: AGCT (dsDNA)
DNA 1: GCTATCTAGTGCTCAGTACGCACTGAGCTAGGAAACTTCTGGCAGGACCAGGTCATGAGATCGGAAGAGCACACGTCTGAACTCCAGTCA
DNA 2: TGACTGGAGTTCAGACGTGTGCTCTTCCGATCTCATGACCTGGTCCTGCCAGAAGTTTCCTAGCTCAGTGCGTACTGAGCACTAGATAGC
RNA: AAUUUCUACUCUUGUAGAUAGGAAACUUCUGGCAGGACC
B12: AGGC (dsDNA)
DNA 1: GCTATCTAGTGCTCAGTACGCACTGAGGCAGGAAACTTCTGGCAGGACCAGGTCATGAGATCGGAAGAGCACACGTCTGAACTCCAGTCA
DNA 2: TGACTGGAGTTCAGACGTGTGCTCTTCCGATCTCATGACCTGGTCCTGCCAGAAGTTTCCTGCCTCAGTGCGTACTGAGCACTAGATAGC
RNA: AAUUUCUACUCUUGUAGAUAGGAAACUUCUGGCAGGACC
B13: ATAC (dsDNA)
DNA 1: GCTATCTAGTGCTCAGTACGCACTGATACAGGAAACTTCTGGCAGGACCAGGTCATGAGATCGGAAGAGCACACGTCTGAACTCCAGTCA
DNA 2: TGACTGGAGTTCAGACGTGTGCTCTTCCGATCTCATGACCTGGTCCTGCCAGAAGTTTCCTGTATCAGTGCGTACTGAGCACTAGATAGC
RNA: AAUUUCUACUCUUGUAGAUAGGAAACUUCUGGCAGGACC
B14: ATCC (dsDNA)
DNA 1: GCTATCTAGTGCTCAGTACGCACTGATCCAGGAAACTTCTGGCAGGACCAGGTCATGAGATCGGAAGAGCACACGTCTGAACTCCAGTCA
DNA 2: TGACTGGAGTTCAGACGTGTGCTCTTCCGATCTCATGACCTGGTCCTGCCAGAAGTTTCCTGGATCAGTGCGTACTGAGCACTAGATAGC
RNA: AAUUUCUACUCUUGUAGAUAGGAAACUUCUGGCAGGACC
B15: ATCG (dsDNA)
DNA 1: GCTATCTAGTGCTCAGTACGCACTGATCGAGGAAACTTCTGGCAGGACCAGGTCATGAGATCGGAAGAGCACACGTCTGAACTCCAGTCA
DNA 2: TGACTGGAGTTCAGACGTGTGCTCTTCCGATCTCATGACCTGGTCCTGCCAGAAGTTTCCTCGATCAGTGCGTACTGAGCACTAGATAGC
RNA: AAUUUCUACUCUUGUAGAUAGGAAACUUCUGGCAGGACC
B16: ATGG (dsDNA)
DNA 1: GCTATCTAGTGCTCAGTACGCACTGATGGAGGAAACTTCTGGCAGGACCAGGTCATGAGATCGGAAGAGCACACGTCTGAACTCCAGTCA
DNA 2: TGACTGGAGTTCAGACGTGTGCTCTTCCGATCTCATGACCTGGTCCTGCCAGAAGTTTCCTCCATCAGTGCGTACTGAGCACTAGATAGC
RNA: AAUUUCUACUCUUGUAGAUAGGAAACUUCUGGCAGGACC
B17: CAAA (dsDNA)
DNA 1: GCTATCTAGTGCTCAGTACGCACTGCAAAAGGAAACTTCTGGCAGGACCAGGTCATGAGATCGGAAGAGCACACGTCTGAACTCCAGTCA
DNA 2: TGACTGGAGTTCAGACGTGTGCTCTTCCGATCTCATGACCTGGTCCTGCCAGAAGTTTCCTTTTGCAGTGCGTACTGAGCACTAGATAGC
RNA: AAUUUCUACUCUUGUAGAUAGGAAACUUCUGGCAGGACC

These binders were tested against dAsCas12a S542R (Acidaminococcus sp., UniProt U2UMQ6 1-1307, S542R;D908A;E993A;D1235A) (assay: Spec-seq (native PAGE EMSA with sequencing of bound and unbound); 25 mM Tris-HCl pH 7.4, 150 mM KCl, 5 mM MgCl2, 10% glycerol, 1 mM DTT, 40 ng/uL salmon sperm DNA; 400 nM Cas12a, 480 nM crRNA, 50 nM library, 37 C 1 h; native PAGE at room temperature; high values mean tight binding). Settings: protein: recombinant.
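Note: relative affinity from the bound to unbound sequence frequency ratio in Spec-seq.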

Binder | binding signal [lnKA]
B1 | -6.71
B2 | -8.68
B3 | -8.37
B4 | -8.74
B5 | -8.52
B6 | -8.48
B7 | -8.54
B8 | -8.4
B9 | -8.34
B10 | -8.91
B11 | -8.99
B12 | -8.3
B13 | -8.39
B14 | -4.3
B15 | -6.64
B16 | -8.74
B17 | -8.57

What follows are binders tested against d-enCas12a (Acidaminococcus sp., UniProt U2UMQ6 1-1307, E174R;S542R;K548R;D908A;E993A;D1235A) in the same assay as above. Settings: protein: recombinant.

Binder | binding signal [lnKA]
B1 | -4.92
B2 | -5.84
B3 | -6.05
B4 | -5.85
B5 | -5.69
B6 | -5.79
B7 | -5.75
B8 | -3.23
B9 | -2.31
B10 | -4.77
B11 | -4.97
B12 | -5.79
B13 | -4.61
B14 | -0.902
B15 | -3.44
B16 | -5.71
B17 | -5.66

Each binder was assayed against d-enCas12a-Ultra (Acidaminococcus sp., UniProt U2UMQ6 1-1307, E174R;S542R;K548R;M537R;F870L;D908A;E993A;D1235A) in the same assay as above. Settings: protein: recombinant.

Binder | binding signal [lnKA]
B1 | -1.45
B2 | -3.39
B3 | -3.43
B4 | -3.49
B5 | -3.24
B6 | -3.32
B7 | -3.47
B8 | -0.786
B9 | -0.527
B10 | -1.73
B11 | -1.83
B12 | -3.34
B13 | -1.84
B14 | -0.294
B15 | -0.793
B16 | -3.4
B17 | -3.35
